# Results from PubChem BioAssay (EPA / NIEHS).
# Several values for one entry are separate records, joined by “and”; a condition that tells them apart may be missing. Equal entries are not always repeated. Inconclusive results are not listed. The source holds several records for some structures; these can differ, active in one and inactive in another. Activity calls are given as the source filed them. Rule for the calls: active = hit-call score of the fitted dose curve at least 0.9, where 1 is the maximum; inconclusive = response in the unintended direction; inactive = score below 0.9.
# Assays:
# [1] = biological target: Androgen Receptor/SRC-1 Co-activator, AR (gene 367) (UniProt P10275); experiment: OT_AR_ARSRC1_0960: Odyssey Thera (OT) 16-hour HEK293T Protein-Complementation Assay for Androgen Receptor/SRC-1 Co-activator (AID 2283353);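 note: actives raise the signal above DMSO so potency reflects increased AR and SRC-1 complex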
# Method in brief: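 Endpoint is gain-of-signal N/C fluorescence ratio in the 488 nm channel versus DMSO, from at least 400 cells per image, measured 16 h post-dosing. Cells: HEK293T stably carrying split-Venus AR/SRC-1 complementation constructs.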
# [2] = biological target: Androgen Receptor/SRC-1 Co-activator, AR (gene 367) (UniProt P10275); experiment: OT_AR_ARSRC1_0480: Odyssey Thera (OT) 8-hour HEK293T Protein-Complementation Assay for Androgen Receptor/SRC-1 Co-activator (AID 2283354);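 note: hits raise the complementation signal above DMSO so AC50 marks enhancers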
# Method in brief: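 Split-Venus PCA, stable HEK293T, AR/SRC-1 fusions; 8 h exposure. Readout: 488nm N/C fluorescence ratio, ≥400 cells/image; fitted upward vs DMSO baseline.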
# [3] = biological target: Estrogen receptor (Homo sapiens) + Estrogen receptor beta (Homo sapiens) (UniProt P03372+Q92731); experiment: OT_ER_ERaERb_1440: Odyssey Thera (OT) 24-hour HEK293T Protein-Complementation Assay for Estrogen Receptor-alpha/-beta Homodimer (AID 2283356);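 note: heteromer of ER alpha and ER beta binding domains; hits raise reporter fluorescence and both agonists and antagonists give an increase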
# Method in brief: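 24 h exposure; HEK293T PCA cells with ERα/ERβ LBD fragments; signal rise in nuclear or whole-cell fluorescence over vehicle.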
# [4] = biological target: Estrogen receptor beta (Homo sapiens) (UniProt Q92731); experiment: OT_ER_ERbERb_0480: Odyssey Thera (OT) 8-hour HEK293T Protein-Complementation Assay for Estrogen Receptor-beta/-beta Homodimer (AID 2283357);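 note: active means signal gain over DMSO baseline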
# Method in brief: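 Homodimerization of ER-beta LBD measured by protein-fragment complementation in HEK293T; 8 h dosing; fixed, Draq5 counterstain; fluorescence intensity gain over DMSO baseline, positive fitting direction; laser scanning cytometry.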
# PGR (gene 5241) = PGR (gene 5241) (UniProt P06401); experiment: NVS_NR_hPR: NovaScreen (NVS) Nuclear Receptor Binding Assay for human Progestron Receptor (PR) (AID 2283360);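 note: active means loss of bound radioligand signal versus DMSO baseline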
# Method in brief: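 Radioligand competition binding on receptor extracted from T47D cells, read by scintillation counting 18 h after dosing. Loss of signal versus DMSO; primary screen in duplicate at 25 uM, actives followed in concentration series.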
# [5] = biological target: human Peroxisome Proliferator-activated Receptor alpha (PPARa), PPARA (gene 5465) (UniProt Q07869); experiment: NVS_NR_hPPARa: NovaScreen (NVS) Nuclear Receptor Binding Assay for human Peroxisome Proliferator-activated Receptor alpha (PPARa) (AID 2283359);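 note: activity means loss of TR-FRET signal versus DMSO baseline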
# Method in brief: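 TR-FRET signal measured at 1 h post-dosing; loss-of-signal versus DMSO negative control taken as activity. Extracted gene-protein, cell-free format. Initial single-point duplicates at 25 uM, then concentration-response retests.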
# [6] = biological target: Retinoic acid receptor alpha (Homo sapiens) (UniProt P10276); experiment: NVS_NR_hRARa_Agonist: NovaScreen (NVS) Nuclear Receptor Binding Assay for human Retinoic Acid Alpha Receptor Agonism (RAR) (AID 2283361)
# Method in brief: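 TR-FRET signal, 2 h post-dosing; cell-free extracted protein; DMSO = baseline, positive fitting direction; 25 uM single-point duplicate, then concentration series for actives.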
# [7] = biological target: rat Mineralocorticoid Receptor (MR), Nr3c2 (gene 25672) (UniProt P22199); experiment: NVS_NR_rMR: NovaScreen (NVS) Nuclear Receptor Binding Assay for rat Mineralocorticoid Receptor (MR) (AID 2283355)
# Method in brief: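 Radioligand displacement, scintillation readout; tissue source adrenalectomized rat brain supernatant. Read 24 h post-dose. Screened in duplicate at 25 uM, DMSO negative control, controls on every plate; actives re-run in concentration series.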
# [8] = biological target: Retinoic acid receptor alpha (Homo sapiens) (UniProt P10276); experiment: NVS_NR_hRAR_Antagonist: NovaScreen (NVS) Nuclear Receptor Binding Assay for human Retinoic Acid Alpha Receptor Antagonism (RAR) (AID 2283358)
# Description: NVS_NR_hRAR_Antagonist is a biochemical, single-readout assay that uses extracted gene-proteins in a cell-free assay. Measurements were taken 2 hours after chemical dosing in a 384-well plate.NVS_NR_hRAR_Antagonist is one of one assay component(s) measured or calculated from the NVS_NR_hRAR_Antagonist assay. It is designed to make measurements of fluorescent resonance energy transfer, a form of binding reporter, as detected with fluorescent resonance energy transfer signals by Time-Resolved Fluorescence Resonance Energy Transfer (TR-FRET) technology.Data from the assay component NVS_NR_hRAR_Antagonist was analyzed into 1 assay endpoint. This assay endpoint, NVS_NR_hRAR_Antagonist, was analyzed in the positive analysis fitting direction relative to DMSO as the negative control and baseline of activity. Using a type of binding reporter, loss-of-signal activity can be used to understand changes in the binding as they relate to the gene RARA. Furthermore, this assay endpoint can be referred to as a primary readout, because the performed assay has only produced 1 assay endpoint. To generalize the intended target to other relatable targets, this assay endpoint is annotated to the nuclear receptor intended target family, where the subfamily is non-steroidal.
# (§1) Binding assays used specific radioligands (tritiated, iodinated) with non-radioactive competitive displacement ligands in agonist or antagonist protocols (as indicated) and various reference compounds and inhibitors to titrate specific binding to receptors and transporters. Most enzyme assays (CYPs, kinases, phosphatases, proteases, HDACs) used recombinant protein and specific substrates (fluorescence mostly, some colorimetric and radioactive) and inhibitors, followed by a biochemical separation of substrate and product. All assays for the biochemical HTS were initially run in duplicate at a single concentration (10 uM for CYP450 assays and 25 uM for all others). […] Each assay was run with positive and negative controls, and concurrent controls on every plate. The follow-up (secondary) screen tested active chemical-pairs in concentration series, as well as a few additional assays not tested in the primary screen, some selected negative inactives, and several cases re-run in the concentration series for confirmatory purposes.
# [9] = biological target: human Thyroid Receptor Alpha (TRa), THRA (gene 7067) (UniProt P10827); experiment: NVS_NR_hTRa_Antagonist: NovaScreen (NVS) Nuclear Receptor Binding Assay for human Thyroid Receptor Alpha Antagonism (TRa) (AID 2283362)
# Description: NVS_NR_hTRa_Antagonist is a biochemical, single-readout assay that uses extracted gene-proteins in a cell-free assay. Measurements were taken 1 hour after chemical dosing in a 384-well plate.NVS_NR_hTRa_Antagonist is one of one assay component(s) measured or calculated from the NVS_NR_hTRa_Antagonist assay. It is designed to make measurements of enzyme-linked immunosorbent assay, a form of binding reporter, as detected with chemiluminescence signals by AlphaLISA immunoassay technology.Data from the assay component NVS_NR_hTRa_Antagonist was analyzed into 1 assay endpoint. This assay endpoint, NVS_NR_hTRa_Antagonist, was analyzed in the positive analysis fitting direction relative to DMSO as the negative control and baseline of activity. Using a type of binding reporter, loss-of-signal activity can be used to understand changes in the binding as they relate to the gene THRA. Furthermore, this assay endpoint can be referred to as a primary readout, because the performed assay has only produced 1 assay endpoint. To generalize the intended target to other relatable targets, this assay endpoint is annotated to the nuclear receptor intended target family, where the subfamily is non-steroidal.
# as §1
# Chain of Androgen Receptor/SRC-1 Co-activator, AR (gene 367) (P10275 whole entry, looked up, the tested form may be a part): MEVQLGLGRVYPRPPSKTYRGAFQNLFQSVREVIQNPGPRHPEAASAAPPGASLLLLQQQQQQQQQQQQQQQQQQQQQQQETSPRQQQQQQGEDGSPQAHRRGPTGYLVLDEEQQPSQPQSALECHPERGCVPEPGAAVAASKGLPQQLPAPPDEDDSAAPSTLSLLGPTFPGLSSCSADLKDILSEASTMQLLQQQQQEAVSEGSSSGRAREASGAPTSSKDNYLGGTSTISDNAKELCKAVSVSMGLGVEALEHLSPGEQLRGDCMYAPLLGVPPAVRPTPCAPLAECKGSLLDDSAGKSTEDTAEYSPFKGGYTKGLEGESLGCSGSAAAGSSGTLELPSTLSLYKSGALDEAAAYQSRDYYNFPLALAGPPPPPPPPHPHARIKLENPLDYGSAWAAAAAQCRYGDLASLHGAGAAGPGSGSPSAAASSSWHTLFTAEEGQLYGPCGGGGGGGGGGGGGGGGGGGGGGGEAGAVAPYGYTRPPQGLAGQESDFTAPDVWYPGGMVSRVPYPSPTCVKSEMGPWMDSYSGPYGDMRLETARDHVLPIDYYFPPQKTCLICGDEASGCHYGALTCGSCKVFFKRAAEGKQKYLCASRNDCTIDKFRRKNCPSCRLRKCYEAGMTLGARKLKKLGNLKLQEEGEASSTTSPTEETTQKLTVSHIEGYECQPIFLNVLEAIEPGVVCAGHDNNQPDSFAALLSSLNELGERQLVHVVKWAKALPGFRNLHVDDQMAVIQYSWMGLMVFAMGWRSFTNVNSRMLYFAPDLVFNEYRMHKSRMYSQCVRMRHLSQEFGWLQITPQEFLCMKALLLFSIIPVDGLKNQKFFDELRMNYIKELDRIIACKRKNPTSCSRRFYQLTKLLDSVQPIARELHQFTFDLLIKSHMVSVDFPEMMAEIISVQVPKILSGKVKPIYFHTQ
# Chain of Retinoic acid receptor alpha (Homo sapiens) (P10276 whole entry, looked up): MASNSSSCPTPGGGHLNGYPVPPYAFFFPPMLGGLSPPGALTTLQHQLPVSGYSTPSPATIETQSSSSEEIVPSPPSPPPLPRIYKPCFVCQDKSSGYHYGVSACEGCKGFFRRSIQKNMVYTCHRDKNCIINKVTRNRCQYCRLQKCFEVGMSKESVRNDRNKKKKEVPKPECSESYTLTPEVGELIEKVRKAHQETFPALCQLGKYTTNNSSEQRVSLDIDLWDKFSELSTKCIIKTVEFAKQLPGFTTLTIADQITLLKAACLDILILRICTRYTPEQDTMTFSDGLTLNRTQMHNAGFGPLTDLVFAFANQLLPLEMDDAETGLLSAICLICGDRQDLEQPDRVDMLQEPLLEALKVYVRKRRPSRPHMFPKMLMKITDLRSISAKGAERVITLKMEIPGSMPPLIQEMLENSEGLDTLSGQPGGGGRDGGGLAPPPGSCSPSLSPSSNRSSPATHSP
# Chain of human Thyroid Receptor Alpha (TRa), THRA (gene 7067) (P10827 whole entry, looked up): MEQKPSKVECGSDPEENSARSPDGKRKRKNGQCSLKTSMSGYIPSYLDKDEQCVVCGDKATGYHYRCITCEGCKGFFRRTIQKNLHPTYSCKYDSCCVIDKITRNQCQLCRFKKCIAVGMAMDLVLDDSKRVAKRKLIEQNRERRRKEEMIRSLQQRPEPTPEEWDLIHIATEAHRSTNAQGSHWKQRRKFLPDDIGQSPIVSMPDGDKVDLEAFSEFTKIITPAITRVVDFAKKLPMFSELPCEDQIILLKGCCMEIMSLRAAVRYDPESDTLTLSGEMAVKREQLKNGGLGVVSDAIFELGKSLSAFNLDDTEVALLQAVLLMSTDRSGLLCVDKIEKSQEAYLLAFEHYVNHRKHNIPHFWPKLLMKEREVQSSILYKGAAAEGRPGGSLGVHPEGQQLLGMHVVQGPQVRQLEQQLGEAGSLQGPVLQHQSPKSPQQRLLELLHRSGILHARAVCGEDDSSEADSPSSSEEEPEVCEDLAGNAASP
# Chain of Estrogen receptor beta (Homo sapiens) (Q92731 whole entry, looked up, the tested form may be a part): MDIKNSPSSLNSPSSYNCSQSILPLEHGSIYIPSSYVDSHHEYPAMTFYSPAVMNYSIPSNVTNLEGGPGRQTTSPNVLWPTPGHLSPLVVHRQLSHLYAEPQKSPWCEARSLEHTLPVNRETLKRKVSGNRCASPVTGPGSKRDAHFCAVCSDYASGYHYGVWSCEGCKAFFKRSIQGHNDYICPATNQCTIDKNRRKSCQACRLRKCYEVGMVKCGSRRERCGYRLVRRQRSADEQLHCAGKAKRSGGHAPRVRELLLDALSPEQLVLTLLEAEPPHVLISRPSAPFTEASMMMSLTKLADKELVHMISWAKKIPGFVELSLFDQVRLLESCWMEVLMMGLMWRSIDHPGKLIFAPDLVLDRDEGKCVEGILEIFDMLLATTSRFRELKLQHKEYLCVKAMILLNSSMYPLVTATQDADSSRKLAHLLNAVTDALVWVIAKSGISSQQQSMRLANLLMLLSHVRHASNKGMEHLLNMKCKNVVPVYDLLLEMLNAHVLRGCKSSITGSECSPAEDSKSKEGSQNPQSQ
# Chain of Estrogen receptor (Homo sapiens) + Estrogen receptor beta (Homo sapiens) (P03372 whole entry, looked up, the tested form may be a part): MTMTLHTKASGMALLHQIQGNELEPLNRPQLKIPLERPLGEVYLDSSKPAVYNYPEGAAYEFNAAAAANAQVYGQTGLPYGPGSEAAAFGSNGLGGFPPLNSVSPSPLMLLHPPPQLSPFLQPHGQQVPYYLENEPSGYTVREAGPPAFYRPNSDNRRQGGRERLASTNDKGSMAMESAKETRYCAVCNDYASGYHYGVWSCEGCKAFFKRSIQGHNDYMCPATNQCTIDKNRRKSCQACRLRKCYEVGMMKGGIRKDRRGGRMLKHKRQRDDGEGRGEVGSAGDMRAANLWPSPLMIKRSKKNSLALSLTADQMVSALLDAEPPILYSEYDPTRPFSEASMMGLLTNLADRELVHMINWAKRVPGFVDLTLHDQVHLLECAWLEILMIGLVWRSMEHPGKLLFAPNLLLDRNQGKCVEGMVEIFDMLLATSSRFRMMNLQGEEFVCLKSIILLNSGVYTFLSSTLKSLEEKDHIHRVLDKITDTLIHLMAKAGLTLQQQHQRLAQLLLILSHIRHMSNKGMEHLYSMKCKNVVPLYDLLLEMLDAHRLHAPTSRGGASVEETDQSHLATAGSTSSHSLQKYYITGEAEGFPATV
# Chain of Estrogen receptor (Homo sapiens) + Estrogen receptor beta (Homo sapiens) (Q92731 whole entry, looked up, the tested form may be a part): as the sequence (Q92731 whole entry, looked up, the tested form may be a part) above
# Chain of human Peroxisome Proliferator-activated Receptor alpha (PPARa), PPARA (gene 5465) (Q07869 whole entry, looked up): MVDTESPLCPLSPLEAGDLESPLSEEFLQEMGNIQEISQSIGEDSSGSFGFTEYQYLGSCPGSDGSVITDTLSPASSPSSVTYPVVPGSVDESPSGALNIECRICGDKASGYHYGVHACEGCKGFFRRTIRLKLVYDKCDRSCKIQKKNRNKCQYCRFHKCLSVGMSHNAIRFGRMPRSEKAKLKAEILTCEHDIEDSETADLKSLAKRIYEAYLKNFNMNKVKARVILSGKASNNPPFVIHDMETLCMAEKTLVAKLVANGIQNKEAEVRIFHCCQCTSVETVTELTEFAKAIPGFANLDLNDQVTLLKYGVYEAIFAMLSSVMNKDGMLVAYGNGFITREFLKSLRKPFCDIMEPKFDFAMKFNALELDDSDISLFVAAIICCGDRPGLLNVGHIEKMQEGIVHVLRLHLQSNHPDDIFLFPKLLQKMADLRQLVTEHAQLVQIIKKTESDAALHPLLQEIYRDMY
# Chain of PGR (gene 5241) (P06401 whole entry, looked up): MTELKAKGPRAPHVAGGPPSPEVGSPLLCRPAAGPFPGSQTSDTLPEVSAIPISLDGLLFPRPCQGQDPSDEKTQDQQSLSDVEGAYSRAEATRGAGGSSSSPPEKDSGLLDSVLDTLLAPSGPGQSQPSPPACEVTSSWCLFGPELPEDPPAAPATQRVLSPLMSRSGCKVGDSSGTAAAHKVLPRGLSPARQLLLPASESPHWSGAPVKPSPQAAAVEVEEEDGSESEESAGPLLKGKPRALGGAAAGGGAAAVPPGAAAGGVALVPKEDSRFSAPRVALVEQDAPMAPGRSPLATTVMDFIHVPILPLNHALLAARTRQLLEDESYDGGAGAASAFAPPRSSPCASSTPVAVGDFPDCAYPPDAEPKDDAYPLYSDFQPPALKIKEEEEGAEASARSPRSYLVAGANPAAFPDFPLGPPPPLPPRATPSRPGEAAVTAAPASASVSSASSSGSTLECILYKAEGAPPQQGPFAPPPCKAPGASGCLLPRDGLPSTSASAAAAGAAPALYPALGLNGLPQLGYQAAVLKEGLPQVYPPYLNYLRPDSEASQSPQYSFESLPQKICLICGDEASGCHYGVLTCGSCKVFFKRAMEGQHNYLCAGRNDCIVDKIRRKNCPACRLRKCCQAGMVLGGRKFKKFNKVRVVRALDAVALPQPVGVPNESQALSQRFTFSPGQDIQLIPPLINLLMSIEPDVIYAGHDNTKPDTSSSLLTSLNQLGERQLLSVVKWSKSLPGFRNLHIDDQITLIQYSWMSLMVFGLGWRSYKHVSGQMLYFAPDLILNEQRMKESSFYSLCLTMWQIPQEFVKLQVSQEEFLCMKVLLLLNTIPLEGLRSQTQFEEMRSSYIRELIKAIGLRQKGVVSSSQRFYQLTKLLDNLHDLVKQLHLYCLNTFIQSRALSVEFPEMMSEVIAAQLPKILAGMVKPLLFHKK
structure (smiles),measurement,setting,value
Cc1cc(CCN2CCN(c3nsc4ccccc34)CC2)cc2c1NC(=O)CC2(C)C,AC50,[1],12.6 µM (active)
same,AC50,[2],15.4 µM (active)
same,outcome,[3],inactive
same,outcome,[4],inactive
same,AC50,PGR (gene 5241),36 µM (active)
OC1CCC(C2CCCCC2)CC1 (stereo not given),AC50,[3],60.7 µM (active) and 64.1 µM (active) and 59.4 µM (active)
same,outcome,[3],inactive
same,AC50,[4],25.6 µM (active) and 31.9 µM (active) and 26.9 µM (active)
same,outcome,[4],inactive
same,outcome,[5],inactive
same,outcome,[6],inactive
CCCCCCCCCCCCc1ccccc1S(=O)(=O)O,outcome,[1],inactive
same,outcome,[2],inactive
same,outcome,[7],inactive
same,outcome,[3],inactive
same,outcome,[4],inactive
same,AC50,[8],19 µM (active)
same,AC50,PGR (gene 5241),15.1 µM (active)
same,outcome,[9],inactive
CCCCC(CC)COC(=O)CCCCC(=O)OCC(CC)CCCC (stereo not given),outcome,[3],inactive
same,outcome,[4],inactive
same,outcome,[6],inactive
C=C(C)C(=O)OCCC(F)(F)C(F)(F)C(F)(F)C(F)(F)C(F)(F)C(F)(F)F,outcome,[3],inactive
same,outcome,[4],inactive
same,outcome,PGR (gene 5241),inactive
CC[C@H](C)[C@@H](C(=O)O)n1sc2ccccc2c1=O,outcome,[3],inactive
same,outcome,[4],inactive
same,outcome,PGR (gene 5241),inactive
CCCCCCCC(=O)O,AC50,[3],17.1 µM (active)
same,AC50,[4],50 µM (active)
same,AC50,[5],4.38 µM (active)
same,outcome,PGR (gene 5241),inactive
NC(=O)N(O)[C@@H]1C=C[C@H](Oc2cccc(Oc3ccc(F)cc3)c2)C1,AC50,[3],34.8 µM (active)
same,AC50,[4],50 µM (active)
same,outcome,PGR (gene 5241),inactive
CCCOc1sc(C(=O)N2CCC(c3cc(CN)ccc3F)CC2)c(C)c1Br,outcome,PGR (gene 5241),inactive
CC(C)CCCCCCOC(=O)CCCCC(=O)OCCCCCCC(C)C,outcome,[8],inactive
same,outcome,[6],inactive
COC(=O)CCCCC(=O)OC,outcome,PGR (gene 5241),inactive
Cc1cc(C)c(O)c(C)c1,outcome,[5],inactive
O=C(O)Cc1cc(I)c(Oc2cc(I)c(O)c(I)c2)c(I)c1,outcome,[3],inactive
same,outcome,[4],inactive
same,outcome,[8],inactive
same,outcome,[5],inactive
CCc1nn(C2CCCCC2)c2cc(C3(C#N)CCC(C(=O)O)CC3)ccc12 (stereo not given),outcome,[3],inactive
same,outcome,[4],inactive
Nc1cccc2c(N)cccc12,outcome,[3],inactive
same,outcome,[4],inactive
same,outcome,PGR (gene 5241),inactive
same,AC50,[6],20.5 µM (active)
CCN(CC)CCNc1ccc(CNC=O)c2sc3ccc(OC)cc3c(=O)c12,outcome,[4],inactive
same,AC50,[6],8.9 µM (active)
same,AC50,[9],15.1 µM (active)
c1ccc2cc3c(ccc4ccccc43)cc2c1,outcome,[9],inactive
ClC1=C(Cl)C(Cl)(Cl)C(Cl)=C1Cl,outcome,[4],inactive
CN1CCN(c2ccccc2/C=C2\SCCN(c3ccc(Cl)c(Cl)c3)C2=O)CC1,outcome,[4],inactive
CCCCCCC(=O)O,outcome,[3],inactive
same,outcome,[4],inactive
same,outcome,PGR (gene 5241),inactive
CCOC(=O)CC(O)(CC(=O)OCC)C(=O)OCC,outcome,[4],inactive
same,outcome,[5],inactive
CC(C)(C)c1ccc(O)c(C(C)(C)C)c1,outcome,[3],inactive
same,outcome,[4],inactive
same,outcome,[5],inactive
same,outcome,[9],inactive
CC(C)(C)c1cc(C(C)(C)C)c(O)c(C(C)(C)C)c1,AC50,[3],73.3 µM (active)
same,AC50,[4],29.3 µM (active)
same,outcome,[5],inactive
CCCOC(=O)c1ccc(O)cc1,AC50,[3],15.5 µM (active)
same,AC50,[4],7.31 µM (active)
same,outcome,[5],inactive
CCCCCCCCCCCCCCCS(=O)(=O)Oc1ccccc1,outcome,[3],inactive
same,outcome,[4],inactive
c1ccc2c(c1)Cc1ccccc1-2,outcome,[3],inactive
same,outcome,[4],inactive
same,outcome,[8],inactive
same,outcome,PGR (gene 5241),inactive
CC(=O)NC1(c2cccc(F)c2)CCN(CC[C@@]2(c3ccc(Cl)c(Cl)c3)CN(c3ccccc3)C(=O)CO2)CC1,AC50,[9],20.8 µM (active)
CCCCCCCCCCCCCC[N+](C)(C)C,AC50,[8],28.3 µM (active)
same,AC50,PGR (gene 5241),39.3 µM (active)
CCCCCCCCOC(=O)CCCCCCCCC(=O)OCCCCCCCC,outcome,[3],inactive
same,outcome,[4],inactive
same,outcome,[5],inactive
CCc1ccc(CCOc2ccc(CC3SC(=O)NC3=O)cc2)nc1 (stereo not given),outcome,[3],inactive
same,outcome,[4],inactive
same,outcome,[5],inactive
CC1=C(/C=C/C(C)=C/C=C/C(C)=C/C(=O)O)C(C)(C)CCC1,outcome,[8],inactive
same,outcome,[5],inactive
CCCCCCCCCCCCN1CCCC1=O,outcome,[3],inactive
same,outcome,[4],inactive
